Tested on: not listed separately
Experiment: compound binding in COS7 lysate, probe aLAP1, primary screen, cell lysate, small-molecule microarray (AID 1124);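 note: lysate comes from COS7 cells expressing LAP1 and is applied at 0.3 µg/mL; score merges spot fluorescence near 667 nm with signal-to-noise over triplicate slides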
Conditions: probe aLAP1, fluorescence, higher = more signal

Compound | composite z-score
C[C@@H](c1ccccc1)N1C(=O)[C@H]2[C@H]3[C@H](O)[C@H](O)CC(=NOC[C@@H](O)COCc4ccco4)[C@@H]3CC[C@H]2C1=O | -0.254
COc1ccc(O[C@H]2C=C[C@@H](c3ccccc3)O[C@@H]2COC(=O)CCC(C)=NOCC[C@@H]2C=C[C@H](OC(C)=O)[C@@H](COC(C)=O)O2)cc1 | 0.203
O=C1[C@H]2[C@H]3[C@H](O)[C@H](O)CC(=NOC[C@@H](O)COCc4ccco4)[C@H]3CC[C@H]2C(=O)N1c1cccc(Oc2ccccc2)c1 | 0.137
COC(=O)CC=C[C@@H](C)[C@@H](C=NO[C@@H](C)c1cc(-c2c(C)cc(C)cc2C)no1)OC | -0.52
COc1ccc(COC(=O)NN=C2C[C@@H](O)[C@@H](O)[C@@H]3[C@@H]4C(=O)N(Cc5ccc6c(c5)OCO6)C(=O)[C@@H]4CC[C@@H]23)cc1 | 0.616
C[C@@H]1CCC2C(=O)N(Cc3ccccc3)C[C@@H](O)CN2[C@H]1c1ccc(Br)cc1 (some centres not stated) | -0.0066

Tested on: Sam68 (KHDRBS1)
Experiment: Sam68 small-molecule binders, primary screen, biochemical, small-molecule microarray, 635 nm fluorescence (AID 1125);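 note: score merges 667 nm channel intensity with signal to noise over triplicate slides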
Conditions: small-molecule microarray binding, higher = more signal

Compound | composite z-score
COC(=O)[C@H](C)NC(=O)CCC1CC(OC(=O)NCCc2ccc(F)cc2)CC2(CCCC(COC(=O)NCCc3ccc(Cl)cc3)O2)O1 (some centres not stated) | 1.07
C=COC[C@H]1CN2[C@@H](CC[C@@H](C)[C@@H]2c2ccc(Br)cc2)C(=O)O1 | 1.33
CN1C(=O)C2C=CC(C(O)c3ccc(Br)cc3)N(N(c3ccccc3)c3ccccc3)C2C1=O (configuration not stated) | 0.676
COC(=O)[C@H](C)NC(=O)[C@@H](C)CO | 1.03
O=C1[C@H]2[C@H]3[C@H](O)[C@H](O)CC(=NOCc4ccccc4)[C@@H]3CC[C@H]2C(=O)N1Cc1ccccc1 | 0.598
CC(C)[C@@H](OCc1ccccc1)[C@H](C)C=NOC[C@@H](C)[C@H](OCc1ccccc1)C(C)C | -0.24
CCOC(=O)[C@H](Cc1ccccc1)NC(=O)CCC1CC(OC(=O)NCc2ccc3c(c2)OCO3)CC2(CCCC(COC(=O)NCC3CCCCC3)O2)O1 (some centres not stated) | 1.3
COC(=O)[C@@H]1CC[C@H](C)[C@@H](c2ccc(C)cc2)N1C(=O)c1ccc(C=NOC[C@@H](O)COCc2ccco2)cc1 | -1.9
Cc1cc2c(nc1C)CCCN2CC(O)CN1CCN(C)CC1 (configuration not stated) | 0.693
C=C(CCCC)C(=O)CC[C@@H](OC(C)=O)c1cccc(OCCO)c1 | -0.106
CCOC(=O)[C@H](Cc1ccccc1)NC(=O)CCC1CC(OC(=O)NCc2ccc3c(c2)OCO3)CC2(CCCC(COC(=O)NCC(c3ccccc3)c3ccccc3)O2)O1 (some centres not stated) | 1.32
C#CCCCON=C1C[C@@H](O)[C@@H](O)[C@@H]2[C@@H]3C(=O)N(c4cccc(Oc5ccccc5)c4)C(=O)[C@@H]3CC[C@@H]12 | 1.32
CC(C)CON=C1C[C@@H](O)[C@@H](O)[C@@H]2[C@@H]3C(=O)N(C[C@@H]4CCCO4)C(=O)[C@@H]3CC[C@H]12 | 0.697
CCN1C(=O)[C@H]2[C@H]3[C@H](O)[C@H](O)CC(=NO[C@@H]4O[C@H](CO)[C@@H](O)[C@H](O)[C@H]4O)[C@@H]3CC[C@H]2C1=O | -1.5
COc1ccc(-c2ccc3c(n2)CCCN3CC(O)CN2CCCc3nc(C)c(C)cc32)cc1 (configuration not stated) | 1.2
CO[C@H]1O[C@H](CO)[C@@H](OC(=O)Nc2ccc3c(c2)OCO3)[C@H](OC(=O)Nc2ccccc2-c2ccccc2)[C@@H]1OC(=O)Nc1ccccc1-c1ccccc1 | 1.28
COC(=O)CC1OC1[C@H](C)[C@@H](OC)C(C)C (some centres not stated) | -0.22
CO[C@@H]1COC(=O)CC=C[C@@H](C)[C@@H]2C=C[C@H](O)[C@@H](COC(=O)[C@H](C)NC(=O)CC=C[C@H]1C)O2 | 0.249

Compound | composite z-score
N#Cc1ccc(NN2C(C(O)c3cc(C(F)(F)F)cc(C(F)(F)F)c3)C=CC3C(=O)N(c4ccccc4)C(=O)C32)cc1 (configuration not stated) | 1.33
CCOC(=O)NN=C1C[C@@H](O)[C@@H](O)[C@@H]2[C@@H]3C(=O)N(C[C@@H]4CCCO4)C(=O)[C@@H]3CC[C@@H]12 | 0.339
COCCOC(=O)N1C(=O)[C@@]2(c3cc(C#CC4(O)CCCCCC4)ccc31)[C@H](C(=O)N1CCN(c3ncccn3)CC1)[C@H]1C(=O)O[C@H](c3ccccc3)[C@H](c3ccccc3)N1[C@@H]2c1ccc(OCCO)cc1 | 1.3
C=CC[C@]1(C(=O)NCc2ccccc2)N=C(c2ccc(OCCCO)cc2)O[C@H]1c1ccccc1 | 1.28
COc1ccc(O[C@H]2C=C[C@@H](c3ccccc3)O[C@@H]2COC(=O)CCC(C)=NOC(C)CN2CCCCc3nc(C)c(C)cc32)cc1 (some centres not stated) | -0.433
CO[C@@H]1COC(=O)CC=C[C@@H](C)[C@@H]2C=C[C@@H](O)[C@@H](COC(=O)CC=C[C@H]1C)O2 | 0.228
CCOC(=O)[C@H](Cc1ccccc1)NC(=O)CCC1CC(OC(=O)NCCc2ccc(F)cc2)CC2(CCCC(COC(=O)NCC(c3ccccc3)c3ccccc3)O2)O1 (some centres not stated) | 1.32
C[C@H]1CC[C@@H](C(=O)O)N[C@@H]1c1ccc(C#CCN(C)C)cc1 | -0.331
O=C1NC(=O)C2C1C=CC(C(O)Cc1ccccc1)N2Nc1ccccn1 (configuration not stated) | 0.322
CCOC(=O)CCN1C(=O)[C@H]2[C@H]3[C@H](O)[C@H](O)CC(=NOC[C@@H](O)COCc4ccco4)[C@@H]3CC[C@H]2C1=O | 0.0665
CC(C)(C)N1C(=O)[C@H]2[C@H]3[C@H](O)[C@H](O)CC(=NOCc4ccccc4)[C@@H]3CC[C@H]2C1=O | 1.17
COC(=O)[C@@]1(Cc2ccccc2)[C@H]2c3cc(C(=O)N4CCCC4)n(Cc4ccccn4)c3C[C@H]2CN1C(=O)c1ccccc1 | 1.29
C[C@@H](c1ccccc1)N1C(=O)[C@H]2[C@H]3[C@H](O)[C@H](O)CC(=NOC[C@@H](O)COCc4ccco4)[C@@H]3CC[C@H]2C1=O | -0.779
COc1ccc(O[C@H]2C=C[C@@H](c3ccccc3)O[C@@H]2COC(=O)CCC(C)=NOCC[C@@H]2C=C[C@H](OC(C)=O)[C@@H](COC(C)=O)O2)cc1 | -0.23
O=C1[C@H]2[C@H]3[C@H](O)[C@H](O)CC(=NOC[C@@H](O)COCc4ccco4)[C@H]3CC[C@H]2C(=O)N1c1cccc(Oc2ccccc2)c1 | -0.572
COC(=O)CC=C[C@@H](C)[C@@H](C=NO[C@@H](C)c1cc(-c2c(C)cc(C)cc2C)no1)OC | -1.32
COc1ccc(COC(=O)NN=C2C[C@@H](O)[C@@H](O)[C@@H]3[C@@H]4C(=O)N(Cc5ccc6c(c5)OCO6)C(=O)[C@@H]4CC[C@@H]23)cc1 | -0.395
C[C@@H]1CCC2C(=O)N(Cc3ccccc3)C[C@@H](O)CN2[C@H]1c1ccc(Br)cc1 (some centres not stated) | 0.621

Reference: PubChem BioAssay
